INS promoter inh: TRM-6 insulin promoter activity inhibition | TRM-6 cells (human fetal islet line), insulin promoter-eGFP reporter, imaging; reporter expression induced with tamoxifen | inhibition, % at 2 µM | 130,000 tested, 0.9% active | AID 1273;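 active = inhibition above the mean plus 3 SD, with well images judged a real hit on visual review, cut at about 60% in these data, passing the limit was not always enough; inconclusive = inhibition over the cutoff but images rejected on review; inactive = inhibition not above the cutoff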
HUVEC tox IL1B: toxic to HUVEC cells under IL-1B stimulation; HUVEC cell count loss, Hoechst imaging, IL-1B stimulated; cell count reduction, % at 2 µM; 94,000 tested, 0.41% active; AID 845;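 active = cell count reduction more than 3 SD above the screen-wide mean, cut at about 70% in these data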;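 note: normalized per plate to untreated control cells as the no-loss baseline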
IL1B NFkB pot: enhances IL-1B driven NFkB nuclear translocation; HUVEC IL-1B NFkB p65 nuclear translocation imaging; activation, % at 2 µM; 94,000 tested, 0.3% active; AID 819;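 active = activation above 40%, about the mean plus 3 SD, also judged a hit on visual image review; inconclusive = activation above 40% but not a hit on visual review; inactive = activation not above 40% and no visual hit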;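 note: percent activation is computed from the nuclear over cytoplasmic p65 intensity ratio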
IL1B NFkB inh: blocks IL-1B driven NFkB nuclear translocation in HUVEC cells; HUVEC IL-1B NFkB p65 nuclear translocation imaging; inhibition, % at 2 µM; 94,000 tested, 0.43% active;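 active = inhibition above about 30% together with a positive call from visual inspection of the well image, limit read from the data; inconclusive = inhibition above a set limit but visual check negative; inactive = inhibition not above a set limit, visual check negative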;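 note: nuclear over cytoplasmic p65 intensity ratio measured by imaging; 0% = IL-1B stimulated DMSO wells and 100% = unstimulated DMSO wells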
Numbers without * were called inactive; ? = inconclusive; . = not tested or not shown. Sampled rows, rich in hits. Any-hit rate of the full collection: about 1.3%.

SMILES	INS promoter inh	HUVEC tox IL1B	IL1B NFkB pot	IL1B NFkB inh
CC(C)OP(=O)(OC(C)C)C(C)NC(=O)Cc1ccccc1 (stereo unspecified)	81.8*	.	.	.
COc1ccc(NC(=O)c2cc(OC)c(OC)c(OC)c2)cn1	-257.1	-35.6	-47.8	47.8*
O=C(COc1ccc(Br)cc1)N/N=C1\SCC(=O)N1c1ccc(F)cc1	92.9*	.	.	.
O=C(c1ccc(COc2ccccc2Br)cc1)N1CCCCC1	36.2	-0.3	54.3*	-54.3
COc1cc(C(=O)Nc2cccc3cccnc23)cc(OC)c1OC	-13.9	-17.6	-38.6	38.6*
Cc1ccc(-c2nn(-c3ccccc3)cc2C=C2C(=O)CC(C)(C)CC2=O)cc1	.	-11.5	-6.4	6.4
CCC(CC)NC(=O)c1cccc(Br)c1	88.2*	.	.	.
Cc1c(Cl)cccc1NC(=O)CN1CCC(C(O)(c2ccccc2)c2ccccc2)CC1	0.0	-8.7	-49.1	49.1*
CC(NC(=O)CSc1nc2ccc(N)cc2s1)c1ccccc1 (stereo unspecified)	20.0	.	.	.
CC(c1ccccc1)C1C(C#N)=C(N)OC2=C1C(=O)CCC2 (stereo unspecified)	45.5	-5.6	116.0*	-116.0
CCn1c(C2CCN(Cc3ccccc3)CC2)n[nH]c1=S	66.7	.	.	.
CCN1C/C(=C/c2cccc([N+](=O)[O-])c2)C(=O)/C(=C/c2cccc([N+](=O)[O-])c2)C1	100.0*	.	.	.
CCN(CC)CCNC(=O)c1cc2cc(Br)ccc2s1	-16.7	.	.	.
COc1ccc(/C(N)=N/OC(=O)CCCN2C(=O)c3ccccc3C2=O)cc1OC	17.6	.	.	.
O=C(CSc1ccc(Cl)cc1)Nn1cnnc1	-14.3	17.5	4.7	-4.7
OC1C[N+]2(CCCCC2)C1	0.0	92.1*	16.9	-16.9
N#CC1=C(N)OC2=C(C(=O)CCC2)C1c1ccccc1 (stereo unspecified)	.	3.9	6.6	-6.6
COC(=O)c1cc(COc2ccc3oc(C)c(C(=O)OC)c3c2)c(C)o1	.	-218.1	16.4	-16.4
CCOC(=O)CC1=NN(c2ccccc2)C(=O)/C1=C\c1ccc(OC)cc1OC	-22.9	.	.	.
Cn1nc(C(=O)NCc2ccco2)c2ccccc2c1=O	61.5*	.	.	.
CC(Sc1ccsc1[N+](=O)[O-])C(=O)NCc1ccco1 (stereo unspecified)	-50.0	.	.	.
CC1=C(C#N)C(c2ccc3ncccc3c2)C(C#N)=C(C)N1	56.2	-23.3	-49.7	49.7*
CC(=Nc1cccc(O)c1)c1sc2ccccc2c1O	-17.2	-40.9	-53.3	53.3*
Cc1nc2ccccc2c(=O)n1NC(=O)c1ccc([N+](=O)[O-])cc1	55.6	.	.	.
COc1cc(Cl)ccc1NC(=S)N(CCN1CCOCC1)C1CCN(C(C)=O)CC1	-29.4	.	.	.
SMILES	INS promoter inh	HUVEC tox IL1B	IL1B NFkB pot	IL1B NFkB inh
O=C(COc1ccccc1Cl)NCc1ccco1	74.1	80.4*	-98.7	98.7*
CS(=O)(=O)N1CCC(C(=O)Nc2ccc(OCc3ccccc3)cc2)CC1	71.0*	-23.2	15.2	-15.2
O=C(O)C1CSC(c2ccccc2)N1C(=O)c1ccco1 (stereo unspecified)	73.9*	-4.9	-0.2	0.3
COC(=O)CSc1nnc(-c2ccc(S(=O)(=O)NCc3cccs3)cc2)o1	.	-19.7	44.6*	-44.6
O=C(OCc1ccc([N+](=O)[O-])cc1)C1CC(=O)N(c2ccccc2)C1 (stereo unspecified)	78.6*	28.5	4.8	-4.8
Fc1cc2ncn(Cc3ccccc3)c2cc1F	.	-15.6	8.9	-8.9
O=C(COC(=O)C1CCN(S(=O)(=O)c2cccc3cccnc23)CC1)c1ccccc1	-15.4	.	.	.
O=C(O)CCC(=O)Nc1ccc(C(=O)N2CCCCC2)cc1	14.3	87.6*	0.7	-0.7
CC(N=C1CC(C)(C)CC(=O)/C1=C(/O)CCCN1C(=O)c2ccccc2C1=O)C(=O)O (stereo unspecified)	-25.0	.	.	.
O=C(NCCNC1CCC(c2ccccc2)CC1)c1cccs1 (stereo unspecified)	-28.2	.	.	.
CS(=O)(=O)c1nc(-c2ccc(Br)cc2)cc(-c2ccccc2)c1C#N	35.7	26.3	76.6*	-76.6
CCOC(=O)C1=C(C)Nc2nnnn2C1c1ccccc1Cl (stereo unspecified)	60.0	-31.1	46.1*	-46.1
Cn1nc(-c2ccc(C(=O)NCC3CCCO3)cc2)c2ccccc2c1=O (stereo unspecified)	40.0	89.8*	-6.5	6.5
Cc1occc1-c1nnc(SCC(=O)N2CCOCC2)n1CCc1ccccc1	-75.0	-15.6	1.4	-1.4
COc1ccc(CCNC(=O)CCc2ccc(S(=O)(=O)NCC(C)C)cc2)cc1	-115.4	.	.	.
O=C1COc2ccc(C(=O)CSc3nnc(Cc4cccs4)n3-c3ccccc3)cc2N1	71.4*	13.8	-1.8	1.8

Screening data deposited in PubChem by Columbia University Molecular Screening Center.
